The source made the active and inactive calls.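 Rule for the calls: active = GFP response below 50% of the DMSO control; inconclusive = fewer than 70 events counted for a yeast strain; inactive = the rest.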
Assay: RPL19A-GFP modulators, yeast TOR pathway, confirmation, cell-based, S. cerevisiae, flow cytometry, cherry picks, mother/daughter gates (AID 2270)
Conditions: S. cerevisiae RPL19A-GFP strain, 3 h, at 10 µM, stronger effect = lower value, 100 = same GFP as DMSO wells

GFP response vs DMSO, inactive:
O=C(CCC(F)(F)F)N1CCC(CO)(CCc2ccccc2)CC1 102%
O=C(Nc1cc(Sc2ccccn2)cc([N+](=O)[O-])c1)c1cccc(F)c1 96.9%
CC(=O)Nc1cccc(/C(C)=N/NC(=O)c2ccccc2Cl)c1 98.2%
Cc1cc(Br)c2c(c1)/C(=C/C(=O)c1cccs1)C(=O)N2 99.6%
N=C1S/C(=C\c2ccco2)C(=O)N1c1nccs1 109%
Cc1cc(NC(=O)c2cccnc2Cl)ccc1NC(=O)c1cc2ccccc2o1 98%
COc1ccc2c(/C=C/c3cc[n+](C)cc3)c[nH]c2c1 102%
C/C(=N\NC(=O)COc1ccccc1-c1ccccc1)c1ccccn1 101%
CC(=O)c1cc(NC(=O)c2ccc(C)cc2)c(=O)oc1C 96.6%
O=C(Cc1ccc(Cl)cc1)NNC(=S)NC(=O)c1cccs1 104%
COc1ccc(NC(=O)Nc2ccon2)c(OC)c1 101%
O=S(=O)(c1ccc(Oc2ccc(Br)cc2)cc1)N1CCOCC1 103%
Cc1cccn2c(=O)c(/C=C(\C#N)C(=O)NCc3ccco3)c(N3CCCC(C)C3)nc12 (stereo unspecified) 99.8%
CCS(=O)(=O)Nc1cccc(C2=NN(S(C)(=O)=O)C(c3ccccc3)C2)c1 (stereo unspecified) 100%
Cc1ccc(C(C(=O)NC2CCCCC2)N(CCCN2CCOCC2)C(=O)c2snc(C(N)=O)c2N)cc1 (stereo unspecified) 101%
O=C(O)C1CCN(S(=O)(=O)c2ccc(Oc3ccccc3)cc2)CC1 98%
